Records with an inconclusive call do not appear. Active and inactive are the calls of the source. The call rests on the fitted dose curve; in most records, active means well fitted inhibition curve with a large enough effect; inconclusive means small, poorly fitted or top-dose-only effect; inactive means flat fitted curve, though single readings scatter.
test system: CRL-7250; assay: qHTS assay to identify novel small-molecules to repurpose for Merkel cell carcinoma treatment (AID 1296009); details: MCC and control cell lines, CellTiter-Glo viability, 72 h; series mostly up to 92 µM; activity change, negative = cytotoxicity: at the top concentration; further: nearly all actives have a fitted effect of over 60% in size
Outline: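 Cells were treated for 72 hr at 37 degree celsius with compounds in 8- or 11-point dose response. Viability was read by CellTiter-Glo luminescence, normalized to no-cell (cytotoxicity) and DMSO controls.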

`CC(=O)c1ccc(O[C@@H]2OC[C@@H](O)[C@H](O)[C@H]2O[C@]2(CO)O[C@H](CO)[C@@H](O)[C@@H]2O)c(O)c1` was tested. Which “outcome” value did it give?
Its value is “inactive [at 17.4 µM]”.

How did the “outcome” value turn out when `CC1=CC2/C=C(\C)CCC(O)C(=O)C(O)CC(=O)C23C(=O)NC(CC(C)C)C3C1C` (stereo not drawn) was run?
Its value is “inactive [at 17.4 µM]”.

Which “outcome” value does the source give for `C=C1[C@H]2[C@H](O[C@@H]3O[C@H](COC(=O)/C=C/c4cc(OC)c(O)c(OC)c4)[C@@H](O)[C@H](O)[C@H]3O)OC=C(C(=O)O)[C@H]2C[C@@H]1O` here?
Its value is “inactive [at 17.4 µM]”.

Which “outcome” value does the source give for `C=C1C[C@]23C[C@H]1CC[C@H]2[C@]1(C)CCC[C@@](C)(C(=O)O)[C@H]1[C@@H]3C(=O)O` here?
Its value is “inactive”.

For `C[C@H](Oc1ccc(S(C)(=O)=O)cc1C(=O)N1CCN(c2ncc(C(F)(F)F)cc2F)CC1)C(F)(F)F`, which “outcome” value is on record?
Its value is “inactive”.

Which “outcome” value does the source give for `C=C(COC(=O)CC(C)C)C1Cc2cc(C(C)=O)ccc2O1` (stereo not drawn) here?
The value was “inactive”.

`C=C1C(OC(C)=O)CCC2(C)CC3(O)OC(=O)C(C)=C3CC12` (stereo not drawn) was tested. Which “outcome” value did it give?
The value was “inactive”.

How did the “outcome” value turn out when `O=C(O)C[C@H]1CCC(=O)[C@@H]1C/C=C\CCO` was run?
Its value is “inactive”.

From PubChem BioAssay (NCATS)
